Hits are enriched below; roughly 3.1% of the tested compounds scored in any of these assays.
PAX8 reporter – inhibitors of PAX8 transcriptional activity in RMG-I cells; actives 1.2% (n = 360,000); inhibition, % at 12.6 µM; RMG-I TPO-luciferase reporter, SteadyGlo, 24 h;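 active means mean replicate inhibition at least 60% with every replicate also reaching 60%; inconclusive means only one of the two criteria is met; inactive means mean below 60% and not all replicates reaching 60%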;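 further: luciferase light reporting Pax8 driven TPO promoter activity; plate controls were median of neutral control wells for no effect and mitoxantrone controls for full effect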
LGR2 antag – inhibitors of bursicon-induced Drosophila LGR2 receptor cAMP signaling; AID 720647; inhibition, % at 9.99 µM; actives 0.35% (n = 380,000); HEK293 LGR2, CRE-luciferase, bursicon-stimulated, 4 h;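 active means drop in luminescence signal, shown as inhibition above about 50% in the replicate tests, limit read from the data, passing the limit was not always enough; inconclusive means probably only some replicates passing the limit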;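 further: agonist challenge used bursicon conditioned medium at about half maximal strength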
EWS-Fli block – inhibitors of EWS/Fli oncoprotein transcriptional activity. A673 NR0B1-luciferase reporter, viability-normalised. inhibition, % at 12.6 µM. actives 0.67% (n = 350,000). AID 651661;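 active means mean inhibition of at least 50% after viability correction, with every replicate also passing that limit; inconclusive means mean reaches 50% but only one of two replicates passes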;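 further: firefly luciferase signal divided by Alamar Blue viability fluorescence both relative to DMSO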
LMP1 NFkB inh – Epstein-Barr LMP1 NF-kappaB reporter inhibition; LMP1-induced NF-kappaB luciferase reporter cells, luminescence; inhibition, % at 12.5 µM; actives 0.69% (n = 350,000); in the data active means inhibition above about 41%; inconclusive means no clear call, values can overlap the other calls;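 further: 0% = neutral control wells and 100% = reference inhibitor control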
TROY signal inh – TROY signaling inhibition. inhibition, % at 10 µM. Q293 LMP1-TROYcd NF-kB luciferase reporter, 4 h. actives 0.98% (n = 360,000);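 active means compounds whose plate-normalised and pattern-corrected inhibition of the luciferase reporter signal at the single screening dose is 50% or more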
TWEAK Fn14 block – TWEAK-Fn14 signaling inhibition; TWEAK-stimulated Fn14 reporter cells, luciferase luminescence, 8 h; inhibition, % at 10 µM; actives 2% (n = 360,000); AID 1159606; in the data active means inhibition above about 50%
Starred values were filed as active, the others as inactive; ? = inconclusive; / = no result shown.

SMILES | PAX8 reporter | LGR2 antag | EWS-Fli block | LMP1 NFkB inh | TROY signal inh | TWEAK Fn14 block
O=C(C[C@@H]1C[C@@H]2c3cc(NC(=O)C4CCOCC4)ccc3O[C@@H]2[C@H](CO)O1)NCc1cc(F)ccc1F | -34 | 9 | 10 | / | / | /
Cc1cccc(C(=O)Nc2ccc(C(=O)/C=C/c3ccncc3)cc2)c1 | 23 | -4 | 71* | 38 | 58* | -13
O=C(NC(c1ccc(Cl)cc1)c1c(O)ccc2ccccc12)c1ccccc1 (stereo not drawn) | / | ? | / | -14 | 52* | 66*
O=C1/C(=C/c2ccccc2)CCC1C1CCCC1 (stereo not drawn) | -38 | -83 | -100 | -7 | -124 | -17
O=C(Nc1nc(-c2ccc3c(c2)OCCO3)cs1)c1ccco1 | -230 | -99 | / | -20 | 11 | 26
Cc1ccc(-n2[nH]c(=O)c(-c3ccccn3)c2C)cc1 | 75* | 94* | 74* | 66* | 81* | 101*
COc1ccc(Nc2ccnc(Nc3ccc(OC)cc3)n2)cc1 | -79 | -61 | / | -11 | 24 | 64*
CCCC(=O)Nc1ccc(S(=O)(=O)Nc2cc(C)nc(C)n2)cc1 | / | -5 | / | 8 | -5 | -23
CCC[C@@H](CN[C@@H](CNC)C(C)C)NCCCCc1ccccc1 | 14 | 12 | 12 | -2 | -14 | -4
CS(=O)(=O)c1ccc(Oc2ccc(-c3nnco3)cc2)c([N+](=O)[O-])c1 | 0 | -5 | -4 | -7 | -4 | 34
C[C@@H]1CN([C@H](C)CO)C(=O)Cc2cc(NS(=O)(=O)c3cccs3)ccc2O[C@@H]1CN(C)C(=O)Nc1ccc(C(F)(F)F)cc1 | 4 | 4 | 3 | / | / | /
Cc1noc(C)c1S(=O)(=O)Nc1ccc2c(c1)C(=O)N([C@H](C)CO)C[C@H](C)[C@@H](CN(C)Cc1ccccc1)OCCCC[C@H](C)O2 | -5 | 6 | 3 | / | / | /
CC(=O)[C@@]1(O)Cc2c(O)c3c(c(O)c2[C@H](O[C@H]2C[C@H](N)[C@H](O)[C@H](C)O2)C1)C(=O)c1ccccc1C3=O | 104* | 98* | 59* | / | 66* | 95*
Cc1noc(C)c1S(=O)(=O)Nc1ccc2c(c1)C(=O)N([C@H](C)CO)C[C@H](C)[C@@H](CN(C)S(C)(=O)=O)OCCCC[C@@H](C)O2 | / | 5 | -2 | / | / | /
COC1CC(C)C(OC)c2cc(O)cc(c2O)NC(=O)C(C)=CC=CC(C)C(OC(N)=O)C(C)=CC(C)C1OC (stereo not drawn) | 15 | 16 | 23 | 48* | 1 | 34
O=S(=O)(Nc1ccc2c(c1)OCCO2)c1cccc(F)c1 | -6 | -24 | 5 | 8 | 40 | 52*
Cc1noc(C)c1S(=O)(=O)Nc1cccc2c1O[C@@H](CN(C)C(=O)NC(C)C)[C@@H](C)CN([C@@H](C)CO)C2=O | / | -4 | -11 | / | / | /
Nc1ccc(C(=O)n2c3ccccc3c3ccccc32)cc1 | / | 0 | / | 18 | 51* | 37
CO[C@H]1CN(C)C(=O)c2ccc(NS(=O)(=O)c3ccccc3)cc2OC[C@@H](C)N(C(=O)NC(C)C)C[C@H]1C | / | -10 | 0 | / | / | /
CN(C)CC(=O)N1[C@H](CO)[C@@H](c2ccccc2)C12CN(C(=O)c1cccc(F)c1)C2 | 4 | -7 | 2 | / | / | /
CC(=O)Nc1cccc(NC(=O)Cc2cccs2)c1 | -13 | 2 | -1 | -6 | -5 | 8
OC(c1ccccc1)c1ccncc1 (stereo not drawn) | 2 | 15 | -3 | 6 | -4 | -1
COc1ccc(CC(=O)OCC(=O)N2CCN(S(=O)(=O)c3ccc(C)cc3C)CC2)cc1 | -10 | -10 | -1 | 69* | 6 | -6
CCCN1C(=O)C2(SC(NC(C)=O)=NN2C(C)=O)c2cc(C)cc(C)c21 (stereo not drawn) | 17 | 2 | -7 | 54* | -3 | -6
C[C@H]1CCCCO[C@@H](CN(C)C(=O)CCCN(C)C)[C@@H](C)CN([C@@H](C)CO)C(=O)c2cc(NC(=O)c3ccccc3)ccc2O1 | 5 | 3 | -3 | / | / | /
SMILES | PAX8 reporter | LGR2 antag | EWS-Fli block | LMP1 NFkB inh | TROY signal inh | TWEAK Fn14 block
COCC(=O)Nc1ccc2c(c1)[C@H]1C[C@@H](CC(=O)NCc3ccccn3)O[C@H](CO)[C@H]1O2 | -14 | 7 | -8 | / | / | /
CCN(CC)c1ccc(CNc2ccc3c(c2)ncn3CC)cc1 | 19 | 11 | -4 | / | / | /
N/C(=N/OC(=O)c1ccccc1Cl)c1ncc([N+](=O)[O-])s1 | 3 | / | 7 | -21 | 1 | 50*
O=C(COC(=O)c1nc(Cl)c(Cl)c(Cl)c1Cl)c1ccc[nH]1 | 23 | -3 | 6 | -12 | 67* | 49
C[C@@H]1CN([C@H](C)CO)C(=O)Cc2cc(NC(=O)Cn3cnnn3)ccc2O[C@@H]1CN(C)CC1CCCCC1 | -27 | -9 | -1 | / | / | /
C/C(=N\Nc1nc(C)cc(C)n1)c1ccc(N2CCOCC2)cc1 | -15 | 3 | 6 | -7 | -3 | -4
O=C(/C=C/c1cccc([N+](=O)[O-])c1)c1ccco1 | -29 | -15 | 58* | 9 | 12 | 31
C[C@@H]1CN([C@@H](C)CO)C(=O)c2cc(NC(=O)CCC(F)(F)F)ccc2O[C@@H](C)CCCCO[C@H]1CN(C)Cc1ccc(C(F)(F)F)cc1 | 75* | 7 | 10 | / | / | /
O=C(Cc1ccc(F)cc1)OCC(=O)N1CCN(S(=O)(=O)c2ccc(Cl)cc2)CC1 | 101* | 8 | -10 | -2 | 4 | 7
CC(c1ccco1)N(C(=O)COc1ccc(Cl)cc1Cl)c1ccccn1 (stereo not drawn) | / | 5 | -88 | -21 | 62* | 84*
O=[N+]([O-])c1cccc(/C=N/n2cnnc2)c1O | / | 16 | / | 5 | -13 | 10
O=C(Cn1ncc(Cl)c(Cl)c1=O)N1CCOCC1 | 26 | 100* | 48 | 6 | -2 | 81*
CCCCCCCCCCOC(=O)Cn1c(COc2ccccc2C)[n+](C)c2ccccc21 | / | 17 | / | 18 | 52* | 92*
Cc1ccc(N2CN(Cc3ccco3)CNC2=S)c(C)c1 | 61* | 10 | 13 | 0 | 12 | -10
Nc1c(C(=O)NCc2ccco2)c2nc3ccccc3nc2n1CCc1ccccc1 | -2 | 16 | 0 | 2 | 66* | 72*
C/C(N)=C(/C#N)C(=O)CSc1nnc(-c2ccc3c(c2)OCO3)o1 | / | 8 | 44 | 16 | 45 | 83*
Cc1nc2c(o1)C(=O)c1ccccc1C2=Nc1ccccc1 | 10 | 16 | 2 | 87* | 10 | 95*
C[C@@H]1CN([C@H](C)CO)C(=O)Cc2cc(NC(=O)Cc3cn(C)c4ccccc34)ccc2O[C@@H]1CN(C)C | 9 | 21 | 3 | / | / | /
O=C(CSc1nnc(SCc2cccc3ccccc23)s1)N/N=C/c1c[nH]c2ccccc12 | -5 | -17 | / | -18 | -15 | 56*

Screens from PubChem.
